Measurements reported in PubChem BioAssay (Tox21).
Results filed as inconclusive are left out. Active and inactive are the calls of the source. Calls come from the whole dose curve; as a rule, active = well fitted curve in the direction sought with a large enough effect in the signal ratio in the repeat runs (not every such curve was filed as active); inconclusive = weak or mixed curves, or effect the other way; inactive = no such curve, though single readings can be large or run the other way; the % refers to the signal ratio.

molecular target: Estrogen receptor (Homo sapiens) (UniProt P03372); assay: qHTS assay to identify small molecule antagonists of the estrogen receptor alpha (ER-alpha) signaling pathway (AID 743069); conditions: HEK293 ER-alpha-UAS-bla, beta-lactamase ratio, antagonist mode; series mostly up to 69.4 µM; activity, negative = inhibition: at the top concentration
Sequence (P03372 whole entry, looked up): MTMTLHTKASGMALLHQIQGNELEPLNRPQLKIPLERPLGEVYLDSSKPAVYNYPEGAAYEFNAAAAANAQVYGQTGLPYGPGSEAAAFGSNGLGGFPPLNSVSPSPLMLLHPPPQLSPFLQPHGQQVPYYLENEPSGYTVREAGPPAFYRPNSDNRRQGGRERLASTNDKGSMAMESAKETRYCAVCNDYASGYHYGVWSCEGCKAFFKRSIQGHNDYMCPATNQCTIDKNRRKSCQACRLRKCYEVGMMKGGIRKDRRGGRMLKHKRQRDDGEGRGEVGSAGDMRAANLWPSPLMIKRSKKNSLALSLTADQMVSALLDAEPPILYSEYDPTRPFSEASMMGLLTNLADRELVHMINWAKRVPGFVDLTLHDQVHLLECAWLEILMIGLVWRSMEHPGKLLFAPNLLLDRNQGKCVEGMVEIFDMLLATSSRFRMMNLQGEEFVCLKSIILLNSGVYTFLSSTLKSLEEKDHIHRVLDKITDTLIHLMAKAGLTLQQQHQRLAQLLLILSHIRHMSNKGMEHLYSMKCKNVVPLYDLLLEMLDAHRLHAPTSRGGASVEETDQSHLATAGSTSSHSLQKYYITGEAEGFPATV
Text: National Center for Advancing Translational Sciences [NCATS]
NIH Chemical Genomics Center [NCGC]
U.S. Environmental Protection Agency [EPA]
National Institutes of Environmental Health Sciences [NIEHS]
National Toxicology Program [NTP]
U.S. Food and Drug Administration [FDA]
Estrogen receptor (ER), a nuclear hormone receptor, plays an important role in development, metabolic homeostasis and reproduction. Two subtypes of ER, ER-alpha and ER-beta have similar expression patterns with some uniqueness in both types. Endocrine disrupting chemicals (EDCs) and their interactions with steroid hormone receptors like ER causes disruption of normal endocrine function. To identify the compounds that inhibit ER signaling, an ER-alpha-UAS-bla GripTiteTM cell line (Invitrogen, Carlsbad, CA, USA) containing a beta-lactamase reporter gene under the control of an Upstream Activator Sequence (UAS) stably integrated into HEK293 cells was used to screen the Tox21 10K compound library.
Tox21 Assay Protocol Summary:
ER-alpha-bla cells were cultured in assay medium containing 2% charcoal stripped FBS overnight in the culture flasks before the assay was performed. The cells were dispensed at 5,000 cells/5 uL of assay medium per well into black wall/clear-bottom 1536-well plates using a Multidrop Combi (ThermoFisher Scientific, Waltham, MA) dispenser. After the assay plates were incubated at a 37C and 5% CO2 for 4 hr, 23 nL of compounds dissolved in DMSO, positive controls or DMSO only was transferred to the assay plate by a Pintool station (Kalypsys, San Diego, CA), followed by addition of 1 uL of 17beta-estradiol in assay medium using a Flying Reagent Dispenser (Aurora Discovery, San Diego, CA). The plates were incubated at 37C and 5% CO2 for 18 hr. Then 1 uL of LiveBLAzerTM B/G FRET substrate was added using a Flying Reagent Dispenser, the plates were incubated at room temperature for 2 hours, and fluorescence intensity was measured by an Envision plate reader (PerkinElmer, Shelton, CT).
% is set by controls: 0 for no effect and ±100 for the full control effect.

Compound	activity, negative = inhibition
O=P(O)(Oc1ccccc1)Oc1ccccc1	16.1% (inactive)
CCCCc1ccc(O)cc1	8.5% (inactive)
CCC(Cl)[N+](=O)[O-] (stereo not given)	7.81% [at 79.1 µM] (inactive)
Nc1c(Br)cc([N+](=O)[O-])cc1[N+](=O)[O-]	-25.2% [at 79.1 µM] (inactive)
CC1=C(C(=O)Nc2ccccc2)S(=O)(=O)CCO1	-16.2% (inactive)
Cc1cc(C)nc(Nc2ccccc2)n1	20.2% (inactive)
O=C1OC(c2ccc(O)c(S(=O)(=O)O)c2)(c2ccc(O)c(S(=O)(=O)O)c2)c2c(Br)c(Br)c(Br)c(Br)c21	13.3% (inactive)
ClC(Br)Br	3.24% (inactive)
O=C(CCCN1CCC(n2c(=O)[nH]c3ccccc32)CC1)c1ccc(F)cc1	6.84% [at 32.6 µM] (inactive)
CCOC(=O)CP(=O)(OCC)OCC	12.6% (inactive)
CCOP(=S)(OCC)SCSP(=S)(OCC)OCC	-19.7% (inactive)
O=c1oc2ccccc2c(O)c1C1CCCc2ccccc21 (stereo not given)	-23.8% (inactive)
COc1cc(OC)nc(NC(=O)NS(=O)(=O)c2ncccc2OCC(F)(F)F)n1	-6.77% (inactive)
O=C(N[C@H]1CN2CCC1CC2)c1cc2ccoc2cn1	15.7% (inactive)
O=[N+]([O-])c1cccc2cccnc12	-7.46% [at 79.1 µM] (inactive)
CCCSP(=S)(OCC)Oc1ccc(Cl)cc1Cl (stereo not given)	13.5% (inactive)
COP(=S)(OC)Oc1c(Cl)cc(C)cc1Cl	14.9% (inactive)
C1CCC(C2CCCCC2)CC1	4.34% (inactive)
CCC/C(=N\OCC)C1=C(O)CC(CC(C)SCC)CC1=O (stereo not given)	15.8% [at 79.1 µM] (inactive)
COc1cc(OC)nc(NC(=O)NS(=O)(=O)c2ncccc2C(=O)N(C)C)n1	40.2% (inactive)

Compound	activity, negative = inhibition
CCN(CC)c1nc(C)cc(OP(=S)(OC)OC)n1	-12.7% (inactive)
ClC(Cl)C(Cl)Cl	7.43% [at 79.1 µM] (inactive)
CCN(Cc1ccc(Cl)nc1)/C(=C/[N+](=O)[O-])NC	-3.26% (inactive)
N#Cc1ccncc1	20.4% [at 79.1 µM] (inactive)
O=CNC(N1CCN(C(NC=O)C(Cl)(Cl)Cl)CC1)C(Cl)(Cl)Cl (stereo not given)	5.12% (inactive)
CSc1ccc(C(=O)C(C)(C)N2CCOCC2)cc1	-2.46% (inactive)
CCOc1nc(C(Cl)(Cl)Cl)ns1	18.3% (inactive)
Cc1cccc(C#N)c1	9.39% (inactive)
NC(=O)c1cc([N+](=O)[O-])cc([N+](=O)[O-])c1	11% (inactive)
O=NN1CCN(N=O)CC1	-9.45% (inactive)
CC(=O)CC(c1ccc(Cl)cc1)c1c(O)c2ccccc2oc1=O (stereo not given)	10.3% [at 79.1 µM] (inactive)
COc1ncc(F)c2nc(S(=O)(=O)Nc3c(F)cccc3F)nn12	10.9% (inactive)
N#CCCC#N	-4.09% (inactive)
N#Cc1c(Cl)cccc1Cl	9.69% (inactive)
CCC1(c2ccccc2)C(=O)N=C(O)NC1=O (stereo not given)	-6.84% (inactive)
C[N+](C)=CCl	24.9% (inactive)
O=C1OC(=O)C2C1C1(Cl)C(Cl)=C(Cl)C2(Cl)C1(Cl)Cl (stereo not given)	4.57% [at 79.1 µM] (inactive)
O=[N+]([O-])c1cc(Cl)c(Cl)c(Cl)c1	5.04% (inactive)
C[C@H]1CCC[C@H](O)CCCCCc2cc(O)cc(O)c2C(=O)O1	-11.4% (inactive)
CC(=O)C(Cl)Cl	14.6% [at 79.1 µM] (inactive)
